Assay results reported in paper PMC7862700, “An all-to-all approach to the identification of sequence-specific readers for epigenetic DNA modifications on cytosine”.

What was measured:
Test in all cases: DAPPL (digital affinity profiling via proximity ligation, sequencing); 10 mM Tris-HCl pH 7.5, 50 mM NaCl, 1 mM DTT, 4% glycerol, room temperature, 30 min; GST-TFs on glutathione beads, 16-mer random dsDNA library, 0.1% formaldehyde crosslink after washing; high values mean tight binding
FLI1 = target: T1, FLI1 (Homo sapiens, UniProt Q01543 1-452); details: protein: recombinant; tags: N-terminal GST; dsDNA, one strand shown
T1 sequence: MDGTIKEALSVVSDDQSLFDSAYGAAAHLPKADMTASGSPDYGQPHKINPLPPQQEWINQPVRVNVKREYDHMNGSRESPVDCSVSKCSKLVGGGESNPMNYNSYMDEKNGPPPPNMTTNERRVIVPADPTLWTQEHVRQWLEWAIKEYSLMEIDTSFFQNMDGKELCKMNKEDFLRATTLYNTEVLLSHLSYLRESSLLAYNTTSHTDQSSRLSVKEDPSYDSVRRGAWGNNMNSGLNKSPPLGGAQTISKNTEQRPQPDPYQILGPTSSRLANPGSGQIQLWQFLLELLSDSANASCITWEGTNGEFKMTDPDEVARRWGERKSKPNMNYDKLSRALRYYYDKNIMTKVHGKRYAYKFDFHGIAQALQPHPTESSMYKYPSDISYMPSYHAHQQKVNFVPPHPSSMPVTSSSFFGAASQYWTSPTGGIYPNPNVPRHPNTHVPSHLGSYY
Method in brief: (§1)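 Pools were built from human transcription factors expressed in yeast as GST fusions, captured on glutathione beads and DNA-barcoded, along with a tag-only sample. Incubation with 200 nmole of a 16-mer random double-stranded DNA library lasted 30 min at room temperature in Tris/NaCl/DTT/glycerol buffer, and was followed by washing, 0.1% formaldehyde crosslinking, proximity ligation, PCR amplification and Illumina NextSeq500 sequencing. Binding signal is the quotient of each hexamer's read frequency for a factor and its frequency for the tag-only sample.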

ELK1 = target: T2, ELK1 (Homo sapiens, UniProt P19419 1-428); details: protein: recombinant; tags: N-terminal GST; dsDNA, one strand shown
T2 sequence: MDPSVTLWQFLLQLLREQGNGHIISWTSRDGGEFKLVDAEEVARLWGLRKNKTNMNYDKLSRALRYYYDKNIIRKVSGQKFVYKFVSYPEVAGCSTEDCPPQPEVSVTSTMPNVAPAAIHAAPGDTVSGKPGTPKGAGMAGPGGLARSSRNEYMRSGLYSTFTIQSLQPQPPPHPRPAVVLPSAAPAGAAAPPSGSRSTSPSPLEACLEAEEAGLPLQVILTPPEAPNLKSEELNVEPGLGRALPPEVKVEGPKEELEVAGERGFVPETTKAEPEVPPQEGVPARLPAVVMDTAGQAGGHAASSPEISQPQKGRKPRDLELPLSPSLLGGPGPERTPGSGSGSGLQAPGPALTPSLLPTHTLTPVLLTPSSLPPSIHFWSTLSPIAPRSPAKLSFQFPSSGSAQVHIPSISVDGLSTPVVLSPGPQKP
Method in brief: as §1

GABPA = target: T3, GABPA (Homo sapiens, UniProt Q06546 1-454); details: protein: recombinant; tags: N-terminal GST; dsDNA, one strand shown
T3 sequence: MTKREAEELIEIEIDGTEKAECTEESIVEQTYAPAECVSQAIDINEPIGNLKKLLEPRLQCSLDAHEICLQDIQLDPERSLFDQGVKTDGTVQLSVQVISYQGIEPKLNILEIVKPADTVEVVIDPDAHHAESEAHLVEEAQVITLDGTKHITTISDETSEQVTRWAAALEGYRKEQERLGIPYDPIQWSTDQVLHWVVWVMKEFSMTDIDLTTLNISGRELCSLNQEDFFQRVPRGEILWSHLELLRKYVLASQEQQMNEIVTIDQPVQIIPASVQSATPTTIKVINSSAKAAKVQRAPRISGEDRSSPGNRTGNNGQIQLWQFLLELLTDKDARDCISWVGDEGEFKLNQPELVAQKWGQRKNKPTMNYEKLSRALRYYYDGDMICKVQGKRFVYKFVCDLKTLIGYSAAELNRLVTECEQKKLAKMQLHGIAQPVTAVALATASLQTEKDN
Method in brief: as §1

ELF1 = ELF1 (Homo sapiens, UniProt P32519 1-619); details: protein: recombinant; tags: N-terminal GST; dsDNA, one strand shown
Sequence of ELF1 (P32519 whole entry): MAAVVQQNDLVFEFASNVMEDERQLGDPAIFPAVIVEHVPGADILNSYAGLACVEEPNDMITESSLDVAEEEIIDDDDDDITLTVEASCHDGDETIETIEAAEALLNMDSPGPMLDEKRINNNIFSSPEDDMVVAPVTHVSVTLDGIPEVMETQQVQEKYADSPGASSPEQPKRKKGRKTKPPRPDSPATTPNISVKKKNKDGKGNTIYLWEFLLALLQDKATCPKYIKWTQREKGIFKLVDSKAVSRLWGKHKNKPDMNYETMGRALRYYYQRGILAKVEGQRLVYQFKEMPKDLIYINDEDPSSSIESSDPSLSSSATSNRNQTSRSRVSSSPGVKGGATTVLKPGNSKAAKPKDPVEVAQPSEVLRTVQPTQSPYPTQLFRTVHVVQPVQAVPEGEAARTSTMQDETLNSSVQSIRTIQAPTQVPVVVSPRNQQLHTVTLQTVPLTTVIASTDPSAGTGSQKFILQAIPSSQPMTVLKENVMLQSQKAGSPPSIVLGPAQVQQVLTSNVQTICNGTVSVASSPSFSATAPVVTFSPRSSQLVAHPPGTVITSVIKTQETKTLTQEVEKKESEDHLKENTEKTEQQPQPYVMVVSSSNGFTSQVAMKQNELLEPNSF
Method in brief: as §1

EHF = target: T4, EHF (Homo sapiens, UniProt Q9NZC4 1-300); details: protein: recombinant; tags: N-terminal GST; dsDNA, one strand shown
T4 sequence: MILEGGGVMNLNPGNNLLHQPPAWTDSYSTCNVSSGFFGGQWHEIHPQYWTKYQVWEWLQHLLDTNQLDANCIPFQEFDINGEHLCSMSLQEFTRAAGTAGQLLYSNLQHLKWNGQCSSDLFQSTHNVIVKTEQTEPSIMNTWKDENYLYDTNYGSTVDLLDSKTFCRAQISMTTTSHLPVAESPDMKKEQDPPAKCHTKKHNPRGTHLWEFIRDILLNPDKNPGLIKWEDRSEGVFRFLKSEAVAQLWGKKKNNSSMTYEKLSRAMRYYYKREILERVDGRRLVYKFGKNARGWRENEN
Method in brief: as §1

SPI1 = SPI1 (Homo sapiens, UniProt P17947 1-270); details: protein: recombinant; tags: N-terminal GST; dsDNA, one strand shown
Method in brief: as §1

SPIB = SPIB (Homo sapiens, UniProt Q01892 1-262); details: protein: recombinant; tags: N-terminal GST; dsDNA, one strand shown
Sequence of SPIB (Q01892 whole entry): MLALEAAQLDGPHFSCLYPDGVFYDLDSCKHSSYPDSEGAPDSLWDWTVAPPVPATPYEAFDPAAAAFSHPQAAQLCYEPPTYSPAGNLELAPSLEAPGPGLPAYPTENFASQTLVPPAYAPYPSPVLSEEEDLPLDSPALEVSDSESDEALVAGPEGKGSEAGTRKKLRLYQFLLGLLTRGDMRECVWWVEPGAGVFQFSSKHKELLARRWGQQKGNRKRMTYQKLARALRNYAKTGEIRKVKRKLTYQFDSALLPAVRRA
Method in brief: as §1

ELK3 = target: T5, ELK3 (Homo sapiens, UniProt P41970 1-407); details: protein: recombinant; tags: N-terminal GST; dsDNA, one strand shown
T5 sequence: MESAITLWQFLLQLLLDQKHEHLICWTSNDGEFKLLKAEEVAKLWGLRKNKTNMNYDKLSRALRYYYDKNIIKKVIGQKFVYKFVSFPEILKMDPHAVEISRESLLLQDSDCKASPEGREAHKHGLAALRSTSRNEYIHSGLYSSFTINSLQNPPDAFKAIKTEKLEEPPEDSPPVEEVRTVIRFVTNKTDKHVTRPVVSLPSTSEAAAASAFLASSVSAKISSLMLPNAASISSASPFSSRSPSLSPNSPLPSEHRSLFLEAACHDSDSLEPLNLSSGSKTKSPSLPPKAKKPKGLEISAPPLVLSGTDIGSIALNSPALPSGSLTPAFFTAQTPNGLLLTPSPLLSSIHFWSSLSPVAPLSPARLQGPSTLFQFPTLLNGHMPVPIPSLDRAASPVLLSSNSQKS
Method in brief: as §1

FEV = target: T6, FEV (Homo sapiens, UniProt Q99581 1-238); details: protein: recombinant; tags: N-terminal GST; dsDNA, one strand shown
T6 sequence: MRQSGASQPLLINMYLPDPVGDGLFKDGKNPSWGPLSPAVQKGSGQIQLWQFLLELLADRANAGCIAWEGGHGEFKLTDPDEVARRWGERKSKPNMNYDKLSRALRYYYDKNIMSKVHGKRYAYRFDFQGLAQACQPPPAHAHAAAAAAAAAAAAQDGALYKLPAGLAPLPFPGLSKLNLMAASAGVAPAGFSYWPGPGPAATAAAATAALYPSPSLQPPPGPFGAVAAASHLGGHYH
Method in brief: as §1

ETV5 = ETV5 (Homo sapiens, UniProt P41161 1-510); details: protein: recombinant; tags: N-terminal GST; dsDNA, one strand shown
Sequence of ETV5 (P41161 whole entry): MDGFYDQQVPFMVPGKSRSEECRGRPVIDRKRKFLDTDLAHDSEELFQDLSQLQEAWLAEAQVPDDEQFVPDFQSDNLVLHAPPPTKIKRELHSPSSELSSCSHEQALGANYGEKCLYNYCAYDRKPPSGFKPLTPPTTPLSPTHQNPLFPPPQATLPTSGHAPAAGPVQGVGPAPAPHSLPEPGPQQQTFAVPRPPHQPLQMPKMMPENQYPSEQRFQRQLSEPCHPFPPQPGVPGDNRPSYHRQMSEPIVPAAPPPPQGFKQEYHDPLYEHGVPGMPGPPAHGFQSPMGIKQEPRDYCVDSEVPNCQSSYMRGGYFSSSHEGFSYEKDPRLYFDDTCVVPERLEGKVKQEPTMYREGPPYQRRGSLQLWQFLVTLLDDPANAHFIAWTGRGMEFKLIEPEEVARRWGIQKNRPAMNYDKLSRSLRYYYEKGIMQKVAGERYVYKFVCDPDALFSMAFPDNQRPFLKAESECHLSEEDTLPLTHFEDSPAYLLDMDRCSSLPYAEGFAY
Method in brief: as §1

HSF1 = HSF1 (Homo sapiens, UniProt Q00613 1-529); details: protein: recombinant; tags: N-terminal GST; chain copies: 3; dsDNA, one strand shown
Sequence of HSF1 (Q00613 whole entry): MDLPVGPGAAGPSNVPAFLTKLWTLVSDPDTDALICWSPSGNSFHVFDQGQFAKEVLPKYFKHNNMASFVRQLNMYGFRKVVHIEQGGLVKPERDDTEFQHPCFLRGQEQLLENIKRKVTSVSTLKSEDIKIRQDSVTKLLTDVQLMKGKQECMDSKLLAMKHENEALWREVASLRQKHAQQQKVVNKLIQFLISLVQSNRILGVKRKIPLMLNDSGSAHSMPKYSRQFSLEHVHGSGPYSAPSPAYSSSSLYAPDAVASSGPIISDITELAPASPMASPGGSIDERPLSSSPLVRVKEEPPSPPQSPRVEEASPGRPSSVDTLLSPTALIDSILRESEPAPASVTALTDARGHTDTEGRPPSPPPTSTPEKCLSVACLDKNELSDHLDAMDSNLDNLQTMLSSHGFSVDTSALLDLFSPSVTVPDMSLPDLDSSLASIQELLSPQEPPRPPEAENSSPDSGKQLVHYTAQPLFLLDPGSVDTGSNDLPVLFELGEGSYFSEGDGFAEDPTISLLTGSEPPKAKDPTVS
Method in brief: as §1

SPIC = target: T7, SPIC (Homo sapiens, UniProt Q8N5J4 1-248); details: protein: recombinant; tags: N-terminal GST; dsDNA, one strand shown
T7 sequence: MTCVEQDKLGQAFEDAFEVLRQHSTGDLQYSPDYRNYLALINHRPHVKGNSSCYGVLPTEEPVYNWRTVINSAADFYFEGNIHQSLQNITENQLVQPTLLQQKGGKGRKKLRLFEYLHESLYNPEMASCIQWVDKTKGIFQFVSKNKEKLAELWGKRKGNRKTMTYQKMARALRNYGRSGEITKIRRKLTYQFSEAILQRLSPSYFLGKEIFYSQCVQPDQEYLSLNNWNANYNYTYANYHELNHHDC
Method in brief: as §1

ELF4 = ELF4 (Homo sapiens, UniProt Q99607 1-663); details: protein: recombinant; tags: N-terminal GST; dsDNA, one strand shown
Sequence of ELF4 (Q99607 whole entry): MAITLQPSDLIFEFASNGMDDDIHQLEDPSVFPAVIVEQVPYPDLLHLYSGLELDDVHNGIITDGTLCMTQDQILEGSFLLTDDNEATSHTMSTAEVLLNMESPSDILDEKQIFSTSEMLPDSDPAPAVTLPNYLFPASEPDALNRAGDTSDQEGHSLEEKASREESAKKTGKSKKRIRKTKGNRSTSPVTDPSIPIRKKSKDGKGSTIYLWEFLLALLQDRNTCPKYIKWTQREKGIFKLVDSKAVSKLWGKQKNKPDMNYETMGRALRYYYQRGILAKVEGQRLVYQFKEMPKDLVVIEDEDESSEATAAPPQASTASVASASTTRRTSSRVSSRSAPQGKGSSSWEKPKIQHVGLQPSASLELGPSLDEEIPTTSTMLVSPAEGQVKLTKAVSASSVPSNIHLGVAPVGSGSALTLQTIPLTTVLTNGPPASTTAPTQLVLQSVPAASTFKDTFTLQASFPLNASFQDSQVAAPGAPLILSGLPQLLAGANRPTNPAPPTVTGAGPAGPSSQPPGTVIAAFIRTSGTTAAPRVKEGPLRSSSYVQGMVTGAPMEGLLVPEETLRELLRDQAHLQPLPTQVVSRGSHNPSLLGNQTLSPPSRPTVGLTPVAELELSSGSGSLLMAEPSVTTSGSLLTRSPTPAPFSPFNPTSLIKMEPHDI
Method in brief: as §1

ELK4 = target: T8, ELK4 (Homo sapiens, UniProt P28324-2 1-405); details: protein: recombinant; tags: N-terminal GST; dsDNA, one strand shown
T8 sequence: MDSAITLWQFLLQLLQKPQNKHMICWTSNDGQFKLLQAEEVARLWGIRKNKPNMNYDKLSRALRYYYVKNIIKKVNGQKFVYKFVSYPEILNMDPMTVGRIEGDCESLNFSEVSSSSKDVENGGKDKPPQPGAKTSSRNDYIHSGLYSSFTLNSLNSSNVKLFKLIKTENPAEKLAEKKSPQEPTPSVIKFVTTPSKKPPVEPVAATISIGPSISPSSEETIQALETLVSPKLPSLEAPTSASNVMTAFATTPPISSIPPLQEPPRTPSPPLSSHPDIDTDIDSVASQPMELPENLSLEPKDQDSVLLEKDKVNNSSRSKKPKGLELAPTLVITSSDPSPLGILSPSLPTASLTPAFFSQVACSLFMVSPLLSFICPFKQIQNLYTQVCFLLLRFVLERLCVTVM
Method in brief: as §1

ETV2 = target: T9, ETV2 (Homo sapiens, UniProt O00321 1-342); details: protein: recombinant; tags: N-terminal GST; dsDNA, one strand shown
T9 sequence: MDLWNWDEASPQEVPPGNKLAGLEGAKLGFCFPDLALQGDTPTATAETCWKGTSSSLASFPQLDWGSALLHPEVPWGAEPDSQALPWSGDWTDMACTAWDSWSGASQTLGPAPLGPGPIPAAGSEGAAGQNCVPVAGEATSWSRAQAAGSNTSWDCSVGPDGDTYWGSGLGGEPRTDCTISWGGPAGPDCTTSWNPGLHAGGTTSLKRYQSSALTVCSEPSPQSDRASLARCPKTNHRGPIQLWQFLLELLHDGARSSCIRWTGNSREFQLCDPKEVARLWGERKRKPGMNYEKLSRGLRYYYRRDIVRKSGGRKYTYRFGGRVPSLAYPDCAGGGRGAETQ
Method in brief: as §1

ELF3 = target: T10, ELF3 (Homo sapiens, UniProt P78545 1-371); details: protein: recombinant; tags: N-terminal GST; dsDNA, one strand shown
T10 sequence: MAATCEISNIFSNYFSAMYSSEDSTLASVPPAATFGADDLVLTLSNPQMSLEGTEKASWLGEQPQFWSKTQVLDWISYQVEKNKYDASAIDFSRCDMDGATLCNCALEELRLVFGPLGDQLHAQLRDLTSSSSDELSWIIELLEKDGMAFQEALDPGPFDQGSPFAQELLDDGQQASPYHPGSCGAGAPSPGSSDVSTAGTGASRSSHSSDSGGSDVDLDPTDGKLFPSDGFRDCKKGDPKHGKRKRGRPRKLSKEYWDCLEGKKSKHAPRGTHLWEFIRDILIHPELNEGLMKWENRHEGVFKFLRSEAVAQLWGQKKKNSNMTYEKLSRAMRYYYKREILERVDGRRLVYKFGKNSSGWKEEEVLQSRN
Method in brief: as §1

CRX = CRX (Homo sapiens, UniProt O43186 1-299); details: protein: recombinant; tags: N-terminal GST; dsDNA, one strand shown
Sequence of CRX (O43186 whole entry): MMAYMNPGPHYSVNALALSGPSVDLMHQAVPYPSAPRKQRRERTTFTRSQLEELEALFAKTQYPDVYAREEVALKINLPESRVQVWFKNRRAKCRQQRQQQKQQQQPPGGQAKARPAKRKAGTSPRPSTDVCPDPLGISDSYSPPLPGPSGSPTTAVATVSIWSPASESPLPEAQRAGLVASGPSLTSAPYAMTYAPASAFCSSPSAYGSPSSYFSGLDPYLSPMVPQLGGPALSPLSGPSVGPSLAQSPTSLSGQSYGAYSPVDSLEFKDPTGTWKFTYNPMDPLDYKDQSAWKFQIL
Method in brief: as §1

ETV1 = ETV1 (Homo sapiens, UniProt P50549 1-477); details: protein: recombinant; tags: N-terminal GST; dsDNA, one strand shown
Sequence of ETV1 (P50549 whole entry): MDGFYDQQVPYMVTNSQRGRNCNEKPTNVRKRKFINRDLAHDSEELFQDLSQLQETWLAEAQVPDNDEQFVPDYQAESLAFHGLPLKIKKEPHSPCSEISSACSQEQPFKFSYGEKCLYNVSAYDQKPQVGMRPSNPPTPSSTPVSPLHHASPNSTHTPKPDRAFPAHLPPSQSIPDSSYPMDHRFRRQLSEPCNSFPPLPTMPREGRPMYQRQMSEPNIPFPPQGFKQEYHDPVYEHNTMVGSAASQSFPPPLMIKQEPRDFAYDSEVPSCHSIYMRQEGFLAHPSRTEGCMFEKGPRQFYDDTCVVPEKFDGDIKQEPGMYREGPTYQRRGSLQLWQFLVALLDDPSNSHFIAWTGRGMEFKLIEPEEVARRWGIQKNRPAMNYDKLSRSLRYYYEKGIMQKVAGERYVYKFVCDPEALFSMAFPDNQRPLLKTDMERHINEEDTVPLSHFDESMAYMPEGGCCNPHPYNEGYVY
Method in brief: as §1

TAATCG
binding signal (FLI1): 1.07 fold enrichment (6-mer frequency, TF over GST control)
binding signal (ELK1): 1.09 fold enrichment (6-mer frequency, TF over GST control)
binding signal (GABPA): 1.14 fold enrichment (6-mer frequency, TF over GST control)
binding signal (ELF1): 1.04 fold enrichment (6-mer frequency, TF over GST control)
binding signal (EHF): 1.07 fold enrichment (6-mer frequency, TF over GST control)
binding signal (SPI1): 1.02 fold enrichment (6-mer frequency, TF over GST control)
binding signal (SPIB): 1.04 fold enrichment (6-mer frequency, TF over GST control)
binding signal (ELK3): 1.07 fold enrichment (6-mer frequency, TF over GST control)
binding signal (FEV): 1.01 fold enrichment (6-mer frequency, TF over GST control)
binding signal (ETV5): 1.07 fold enrichment (6-mer frequency, TF over GST control)
binding signal (HSF1): 1.93 fold enrichment (6-mer frequency, TF over GST control)
binding signal (SPIC): 1 fold enrichment (6-mer frequency, TF over GST control)
binding signal (ELF4): 1.07 fold enrichment (6-mer frequency, TF over GST control)
binding signal (ELK4): 1.1 fold enrichment (6-mer frequency, TF over GST control)
binding signal (ETV2): 1.04 fold enrichment (6-mer frequency, TF over GST control)
binding signal (ELF3): 1.07 fold enrichment (6-mer frequency, TF over GST control)
binding signal (CRX): 2.89 fold enrichment (6-mer frequency, TF over GST control)
binding signal (ETV1): 1.01 fold enrichment (6-mer frequency, TF over GST control)
